The values that follow come from PubChem BioAssay (EPA / NIEHS).

Holding throughout (conditions): mRNA level, 48 h; actives raise or lower the signal
Read-out in assay [1]: Apoptosis regulator Bcl-2 (Homo sapiens) (UniProt P10415)
In words: LTEA_HepaRG_BCL2: Life Technologies and Expression Analysis (LTEA) Assay for Bcl-2 gene using HepaRG (AID 2283475). Put shortly: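 Plated human HepaRG cells are exposed to test chemicals for 48 h across eight concentrations from 100 uM downward in half-log steps (0.5% DMSO). BCL2 expression is then measured by qRT-PCR with housekeeping normalisation and fitted bidirectionally against vehicle.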

Read-out in assay [2]: Bcl-2 (BID) gene, BID (gene 637)
In words: LTEA_HepaRG_BID: Life Technologies and Expression Analysis (LTEA) Assay for Bcl-2 (BID) gene using HepaRG (AID 2283476). Put shortly: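 Cells are plated, cultured 48 h, switched to serum-free induction medium, then dosed 48 h (100 uM top, half-log steps, 0.5% DMSO). RNA is isolated and BID expression read by qRT-PCR.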

Read-out in a further assay: Caspase-3 (Homo sapiens) (UniProt P42574)
In words: LTEA_HepaRG_CASP3: Life Technologies and Expression Analysis (LTEA) Assay for cysteine-aspartic acid protease (CASP3) using HepaRG (AID 2283477). The gist of the method: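 In HepaRG liver cells dosed for 48 h at up to 100 uM (eight-point, duplicate), CASP3 expression changes are scored by qRT-PCR. Activity is fitted in both directions with 0.5% DMSO as baseline.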

Read-out in assay [3]: Cytochrome P450 (CYP24A1), CYP24A1 (gene 1591)
In words: LTEA_HepaRG_CYP24A1: Life Technologies and Expression Analysis (LTEA) Assay for Cytochrome P450 (CYP24A1) using HepaRG (AID 2283478). The gist of the method:
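Human liver HepaRG cultures receive each chemical for 48 h across an eight-point half-log series topping at 100 uM in 0.5% DMSO. Induction or suppression of CYP24A1 mRNA is scored relative to vehicle after housekeeping-gene normalization.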

Read-out in assay [4]: Cytochrome P450 (CYP1A2), CYP1A2 (gene 1544)
In words: LTEA_HepaRG_CYP1A2: Life Technologies and Expression Analysis (LTEA) Assay for Cytochrome P450 (CYP1A2) using HepaRG (AID 2283479). The gist of the method:
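Assesses CYP1A2 mRNA in human HepaRG liver cells after 48 h chemical exposure at up to 100 uM. Values come from qRT-PCR with bidirectional curve fitting relative to DMSO.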

Read-out in assay [5]: Cytochrome P450 (CYP2B6), CYP2B6 (gene 1555)
In words: LTEA_HepaRG_CYP2B6: Life Technologies and Expression Analysis (LTEA) Assay for Cytochrome P450 (CYP2B6) using HepaRG (AID 2283481). The gist of the method:
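Using 48 h treatment of HepaRG cells in serum-free induction medium, concentrations spanned half-log steps from 100 uM in 0.5% DMSO vehicle. CYP2B6 mRNA induction or loss is scored by qRT-PCR against DMSO.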

Read-out in assay [6]: Cytochrome P450 2C19 (Homo sapiens) (UniProt P33261)
In words: LTEA_HepaRG_CYP2C19: Life Technologies and Expression Analysis (LTEA) Assay for CYP2C19 using HepaRG (AID 2283482). The gist of the method:
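Human HepaRG liver cells received test chemicals for 48 h (highest 100 uM, half-log dilutions in 0.5% DMSO). CYP2C19 mRNA induction or loss is read by multiplexed qRT-PCR and fitted in both directions versus vehicle.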

Read-out in another assay: CYP2C8 (gene 1558)
In words: LTEA_HepaRG_CYP2C8: Life Technologies and Expression Analysis (LTEA) Assay for CYP2C8 using HepaRG (AID 2283483). Put shortly: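 HepaRG (human liver line), 48 h chemical exposure, 8-pt half-log series from 100 uM, 0.5% DMSO vehicle. Readout: CYP2C8 transcript by qRT-PCR, housekeeping-normalized. Bidirectional fit vs DMSO baseline.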

Read-out in a further assay: CYP2C9 (gene 1559)
In words: LTEA_HepaRG_CYP2C9: Life Technologies and Expression Analysis (LTEA) Assay for CYP2C9 using HepaRG (AID 2283484). Put shortly: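 HepaRG, 48 h dosing, 8-pt half-log series, top 100 uM, 0.5% DMSO vehicle. Read-out: CYP2C9 transcript by TaqMan qRT-PCR, housekeeping-normalized (ACTB/GAPDH/POLR2A). Gain or loss fitted vs DMSO baseline.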

Read-out in the next assay: CYP2E1 (gene 1571)
Put plainly: LTEA_HepaRG_CYP2E1: Life Technologies and Expression Analysis (LTEA) Assay for CYP2E1 using HepaRG (AID 2283485). The gist of the method:
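Readout is qRT-PCR of CYP2E1 mRNA, normalized to three housekeeping genes and fitted bidirectionally against 0.5% DMSO. HepaRG cells were dosed 48 h at eight concentrations, highest 100 uM with half-log dilutions.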

Read-out in the next assay: CYP4A11 (gene 1579)
Put plainly: LTEA_HepaRG_CYP4A11: Life Technologies and Expression Analysis (LTEA) Assay for CYP4A11 using HepaRG (AID 2283486). Put shortly: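 Readout is CYP4A11 mRNA induction or suppression (qRT-PCR, ACTB/GAPDH/POLR2A normalization) in human HepaRG cells after 48 h chemical treatment, concentrations to 100 uM in 0.5% DMSO, fitted bidirectionally against vehicle.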

Read-out in assay [7]: Cytochrome P450 3A4 (Homo sapiens) (UniProt P08684)
Put plainly: LTEA_HepaRG_CYP3A4: Life Technologies and Expression Analysis (LTEA) Assay for CYP3A4 using HepaRG (AID 2283487). The gist of the method: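 HepaRG, 48 h exposure, 8-pt CRC from 100 uM (half-log), 0.5% DMSO, duplicates; serum-free induction medium. Readout: CYP3A4 mRNA, qRT-PCR, ACTB/GAPDH/POLR2A normalization. Bidirectional fit vs DMSO.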

Read-out in assay [8]: DNA damage-inducible transcript 3 (DDIT3), DDIT3 (gene 1649)
Put plainly: LTEA_HepaRG_DDIT3: Life Technologies and Expression Analysis (LTEA) Assay for DNA damage-inducible transcript 3 (DDIT3) using HepaRG (AID 2283488). The gist of the method:
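Cells are human HepaRG liver cells treated for 48 h with eight half-log concentrations up to 100 uM in 0.5% DMSO. Transcript levels come from qRT-PCR normalized to three housekeeping genes, with activity fitted in both directions relative to vehicle.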

Read-out in assay [9]: Pro-epidermal growth factor (Homo sapiens) (UniProt P01133)
Put plainly: LTEA_HepaRG_EGF: Life Technologies and Expression Analysis (LTEA) Assay for Epidermal growth factor (EGF) using HepaRG (AID 2283489). Put shortly:
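EGF expression changes in human HepaRG cells are scored by bidirectional fitting relative to 0.5% DMSO controls. Chemicals are tested at eight half-log concentrations up to 100 uM for 48 h in serum-free induction medium.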

Read-out in assay [10]: Early growth response protein 1 (EGR1) transcription factor, EGR1 (gene 1958)
In words: LTEA_HepaRG_EGR1: Life Technologies and Expression Analysis (LTEA) Assay for Early growth response protein 1 (EGR1) transcription factor using HepaRG (AID 2283490). Put shortly:
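HepaRG, 48 h exposure, 8-pt half-log series from 100 uM, 0.5% DMSO vehicle; EGR1 transcript by TaqMan qRT-PCR (Fluidigm array), housekeeping-normalized; bidirectional fit relative to DMSO baseline.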

Read-out in assay [11]: Ezrin (EZR), EZR (gene 7430)
Put plainly: LTEA_HepaRG_EZR: Life Technologies and Expression Analysis (LTEA) Assay for Ezrin (EZR) using HepaRG (AID 2283491). The gist of the method: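 Read-out is EZR transcript level by qRT-PCR, normalized to three housekeeping genes and fitted bidirectionally against the DMSO control. Human HepaRG cells received test chemicals for 48 h at eight half-log concentrations up to 100 uM in 0.5% DMSO.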

Read-out in assay [12]: Cytochrome P450 3A7 (Homo sapiens) (UniProt P24462)
In words: LTEA_HepaRG_CYP3A7: Life Technologies and Expression Analysis (LTEA) Assay for CYP3A7 using HepaRG (AID 2283492). The gist of the method:
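Cells were thawed, plated, cultured 48 h, then treated for a further 48 h with chemicals (eight-point half-log series from 100 uM, 0.5% DMSO). RNA was isolated and CYP3A7 expression quantified by qRT-PCR normalised to ACTB, GAPDH and POLR2A.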

Read-out in a further assay: CYP3A5 (gene 1577)
Put plainly: LTEA_HepaRG_CYP3A5: Life Technologies and Expression Analysis (LTEA) Assay for CYP3A5 using HepaRG (AID 2283493). Put shortly: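 Human HepaRG hepatic cells receive 48 h chemical treatment at eight concentrations (half-log steps from 100 uM) in 0.5% DMSO. Expression of CYP3A5 is quantified by Fluidigm qRT-PCR and normalized to three reference genes.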

Read-out in assay [13]: Fatty Acid-Binding Protein 1 (FABP1), FABP1 (gene 2168)
In words: LTEA_HepaRG_FABP1: Life Technologies and Expression Analysis (LTEA) Assay for Fatty Acid-Binding Protein 1 (FABP1) using HepaRG (AID 2283494). Put shortly: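 qRT-PCR readout of FABP1 transcript (normalized to three housekeeping genes) after 48 h chemical exposure of HepaRG cells; eight concentrations, half-log steps, max 100 uM, 0.5% DMSO vehicle; gain or loss fitted relative to DMSO baseline.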

A word on the AC50: it is the midpoint of the concentration-response curve, whichever way the signal moves.

Active and inactive are the calls of the source. How the source made its calls: active means hit-call score of the fitted dose curve at least 0.9, where 1 is the maximum; inactive means score below 0.9.

Chain of Cytochrome P450 3A4 (Homo sapiens) (P08684 whole entry, looked up): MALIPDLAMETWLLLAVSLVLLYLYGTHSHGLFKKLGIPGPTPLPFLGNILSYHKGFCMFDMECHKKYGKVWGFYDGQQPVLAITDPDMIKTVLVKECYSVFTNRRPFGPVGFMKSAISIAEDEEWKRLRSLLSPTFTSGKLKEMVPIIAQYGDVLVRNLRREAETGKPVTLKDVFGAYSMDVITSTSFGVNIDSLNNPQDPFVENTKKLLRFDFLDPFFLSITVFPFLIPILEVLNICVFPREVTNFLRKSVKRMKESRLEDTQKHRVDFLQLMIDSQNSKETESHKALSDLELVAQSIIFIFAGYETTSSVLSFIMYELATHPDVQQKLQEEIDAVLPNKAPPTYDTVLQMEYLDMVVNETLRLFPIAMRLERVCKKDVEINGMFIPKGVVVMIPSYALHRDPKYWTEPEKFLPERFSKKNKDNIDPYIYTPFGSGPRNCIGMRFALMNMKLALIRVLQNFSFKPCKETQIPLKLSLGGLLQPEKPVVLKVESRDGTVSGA
Chain of Caspase-3 (Homo sapiens) (P42574 whole entry, looked up): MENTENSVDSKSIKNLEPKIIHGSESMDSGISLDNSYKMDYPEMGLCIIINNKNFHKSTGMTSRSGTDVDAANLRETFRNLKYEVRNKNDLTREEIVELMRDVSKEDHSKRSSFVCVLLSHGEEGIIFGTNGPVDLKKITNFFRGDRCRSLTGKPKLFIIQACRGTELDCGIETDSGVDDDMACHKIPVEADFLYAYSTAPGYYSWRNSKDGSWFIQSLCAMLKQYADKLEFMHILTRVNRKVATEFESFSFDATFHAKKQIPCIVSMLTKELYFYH
Chain of Cytochrome P450 2C19 (Homo sapiens) (P33261 whole entry, looked up): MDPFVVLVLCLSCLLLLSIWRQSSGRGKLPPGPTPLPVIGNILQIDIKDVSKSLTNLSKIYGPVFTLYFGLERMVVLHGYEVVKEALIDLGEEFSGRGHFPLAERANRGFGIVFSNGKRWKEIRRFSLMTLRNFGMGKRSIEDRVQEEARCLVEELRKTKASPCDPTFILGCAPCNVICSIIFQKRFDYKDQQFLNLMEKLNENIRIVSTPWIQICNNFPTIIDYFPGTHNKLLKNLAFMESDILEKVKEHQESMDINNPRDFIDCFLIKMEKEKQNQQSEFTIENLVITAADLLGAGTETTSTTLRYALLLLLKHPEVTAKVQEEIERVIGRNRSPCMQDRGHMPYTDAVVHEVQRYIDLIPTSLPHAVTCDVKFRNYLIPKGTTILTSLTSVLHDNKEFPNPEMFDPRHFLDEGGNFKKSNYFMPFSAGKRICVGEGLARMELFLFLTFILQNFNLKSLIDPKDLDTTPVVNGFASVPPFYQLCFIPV
Chain of Apoptosis regulator Bcl-2 (Homo sapiens) (P10415 whole entry, looked up): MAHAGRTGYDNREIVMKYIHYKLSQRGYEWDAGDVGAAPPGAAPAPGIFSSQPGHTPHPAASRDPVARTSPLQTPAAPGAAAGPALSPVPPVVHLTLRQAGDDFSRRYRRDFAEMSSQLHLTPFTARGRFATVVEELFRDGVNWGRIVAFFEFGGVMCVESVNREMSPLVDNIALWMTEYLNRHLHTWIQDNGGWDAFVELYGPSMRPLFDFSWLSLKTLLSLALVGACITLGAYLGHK
Chain of Cytochrome P450 3A7 (Homo sapiens) (P24462 whole entry, looked up): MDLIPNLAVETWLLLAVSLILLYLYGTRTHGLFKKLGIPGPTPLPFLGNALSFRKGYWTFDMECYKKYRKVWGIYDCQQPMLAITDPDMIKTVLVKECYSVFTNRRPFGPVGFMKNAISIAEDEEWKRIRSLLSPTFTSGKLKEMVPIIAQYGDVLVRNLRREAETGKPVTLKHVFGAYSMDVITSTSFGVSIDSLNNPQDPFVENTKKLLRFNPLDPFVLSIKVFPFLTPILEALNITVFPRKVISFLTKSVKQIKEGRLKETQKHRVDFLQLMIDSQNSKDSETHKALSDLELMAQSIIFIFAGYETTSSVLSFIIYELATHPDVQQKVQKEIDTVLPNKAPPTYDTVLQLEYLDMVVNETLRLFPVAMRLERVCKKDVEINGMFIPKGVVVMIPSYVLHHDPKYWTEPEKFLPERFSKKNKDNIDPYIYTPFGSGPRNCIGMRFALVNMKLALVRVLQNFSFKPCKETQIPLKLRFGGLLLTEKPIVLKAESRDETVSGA

On to `Oc1ccc2ccccc2c1`, for which the molecule was called inactive (in assay [1]; in assay [2]; in the assay with Caspase-3 (Homo sapiens); in assay [3]; in [5]; in assay [6]). For the same molecule, the molecule was called inactive (with CYP2C8 (gene 1558); with CYP2C9 (gene 1559); in the assay with CYP2E1 (gene 1571); with CYP4A11 (gene 1579); in [7]; in assay [8]). The molecule was called inactive (in assay [9]; in assay [10]; in assay [11]; in assay [12]; with CYP3A5 (gene 1577); in assay [13]). In addition, the AC50 in [4] was 78.1 µM (active).

Turning to `O=C(OCCCCCCOC(=O)c1ccccc1)c1ccccc1`, the molecule was classed as inactive (in assay [1]; in [2]; in the assay with Caspase-3 (Homo sapiens); in assay [3]; in assay [5]; in assay [6]). Also, the call (with CYP2C8 (gene 1558); with CYP2C9 (gene 1559); in the assay with CYP2E1 (gene 1571); with CYP4A11 (gene 1579); in [7]; in assay [8]) was inactive. Further, the molecule was called inactive (in assay [9]; in assay [10]; in [11]; in the assay with CYP3A5 (gene 1577); in [13]). Moreover, in [4], the half-maximal activity concentration (AC50) was 12.5 µM (active).

`O=CCCCC=O`: the result (in assay [1]; in assay [2]; with Caspase-3 (Homo sapiens); in assay [3]; in assay [4]; in assay [5]) was inactive. Also, the outcome (in assay [6]; with CYP2C8 (gene 1558); with CYP2C9 (gene 1559); with CYP4A11 (gene 1579); in assay [7]; in [8]) was inactive. In addition, the result (in [9]; in assay [10]; in assay [11]; in the assay with CYP3A5 (gene 1577); in assay [13]) was inactive.
